The panel holds about 83,000 compounds, 20% with a hit somewhere; the sample as a whole holds those more often.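 Interpretation: 100, growth as untreated; towards 0, rising growth inhibition; 0, no net growth; 0 to -100, cell death. Compounds scoring below 10 were considered active.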 Unmarked numbers belong to inactive results. Active and inactive are the calls of the source.
Tested on: ACHN renal
Assay: NCI-60 one-dose screen, 48 h (100 = growth as untreated, 0 = no growth, -100 = all killed)
Details: 10 µM unless noted

How did the growth turn out when `CC(C)(C)c1ccc2oc(=O)n(SC(Cl)(Cl)Cl)c2c1` was run?
The growth was 106%.

With `COc1ccc2nc(-c3ccc(Cl)cc3)cc(-c3nnc(SC/C(=N/O)c4ccccc4)o3)c2c1` as the compound, how does the growth read?
The growth was 47.5%.

With `CCOC(=O)c1c(-c2ccc(O)cc2)c(C#N)c2c(C#N)c(N)nn2c1N` as the compound, how does the growth read?
The growth was 88%.

How did the growth turn out when `C=CCn1c(SCC(=O)Nc2ccc(C(=O)/C=C/c3cc(OC)c(OC)c(OC)c3)cc2)nnc1-c1ccc(Cl)cc1` was run?
The growth was 37.4%.

`CCOC(=O)c1ccc(Nc2ncnc3ccc(NC(=O)c4ccccc4)cc23)cc1` was tested. Which growth did it give?
Its growth is 93.5%.

Which growth does the source give for `CCOC(=O)c1cnn(-c2nc(-c3ccc(F)cc3)c(C#N)c(N3CCOCC3)n2)c1N` here?
The growth was 95.7%.

`CSc1nc(-c2ccc(F)cc2)c(C#N)c(N2CCOCC2)n1` was tested. Which growth did it give?
The growth was 90.1%.

With `c1ccc(Sc2ncccn2)nc1` as the compound, how does the growth read?
The growth was 98.2%.

Which growth does the source give for `COc1ccc(/C=C/C(=O)/C=C(/C=C/c2ccc(OC)c(OC)c2)OB(F)F)cc1OC` here?
The growth was -15.8% (active).

With `Cc1cccc(NC(=O)c2sc3nc4c(cc3c2N)CN(Cc2ccccc2)CC4)c1C` as the compound, how does the growth read?
The growth was 52.9%.

`Nc1c(C(=O)Nc2cccc3ccccc23)sc2nc3c(cc12)CCCCCC3` was tested. Which growth did it give?
Its growth is 57.4%.

For `O=C1c2ccccc2C(=O)c2c1oc1c2c(=O)[nH]c2ccccc21`, which growth is on record?
The growth was 65.7%.

`C=CCn1c(CN2CCN(c3cc4c(cc3F)c(=O)c(C(=O)O)cn4C3CC3)CC2)n[nH]c1=S` was tested. Which growth did it give?
Its growth is 102%.

Which growth does the source give for `COc1cccc2c1-c1ccccc1C2=O` here?
Its growth is 50%.

With `COc1ccc2cc(/C=C3\N=C(c4cc(OC)c(OC)c(OC)c4)OC3=O)c(OC)nc2c1` as the compound, how does the growth read?
The growth was 101%.

With `C=CCn1c(SCC(=O)Nc2ccc(C(=O)/C=C/c3cc(OC)c(OC)c(OC)c3)cc2)nnc1-c1ccccc1` as the compound, how does the growth read?
Its growth is 103%.

With `O=C(CCCC(=O)Nc1ccc(-n2nnc3cc(Cl)c(Cl)cc32)cc1)Nc1ccc(-n2nnc3cc(Cl)c(Cl)cc32)cc1` as the compound, how does the growth read?
The growth was 66.2%.

How did the growth turn out when `COc1ccc(Nc2cc(NC(=O)CNc3cc(OC)c(Cl)c(OC)c3Cl)ncn2)cc1` was run?
The growth was 78.8%.

Which growth does the source give for `COc1cc(NC(=O)Nc2cnc(Nc3ccc(N4CCOCC4)cc3)nc2Oc2ccc(C(F)(F)F)cc2)cc(OC)c1` here?
Its growth is 105%.

`CCCCN(CCCC)CC(CN(CC)CC)OC(=O)Nc1ccccc1` (stereo unspecified) was tested. Which growth did it give?
Its growth is 99.2%.

`N#Cc1ccc(N2Cc3cc(Cl)ccc3OC3=C2C(=O)N(Cc2ccccc2)C3=O)cc1` was tested. Which growth did it give?
The growth was -85.6% (active).

`Nc1c(C(=O)Nc2cccc3ccccc23)sc2nc3c(cc12)CCCCC3` was tested. Which growth did it give?
Its growth is 53.6%.

How did the growth turn out when `Cc1cc(C)cc(Nc2nccc(-c3c(-c4ccc(F)cc4)ncn3C3CCNCC3)n2)c1` was run?
Its growth is 4.78% (active).

Which growth does the source give for `Nc1c(C(=O)Nc2cccc3ccccc23)sc2nc3c(cc12)COCC3` here?
The growth was 62.5%.

Which growth does the source give for `CC(C)Cc1cc(CNC(=O)C2[C@H]3CN(C(=O)c4ccccc4)C[C@@H]23)nn1-c1ccccc1` (stereo partly specified) here?
Its growth is 92.2%.

For `O=C1c2ccccc2C(=O)c2c1oc1c2c(=O)[nH]c2ccc(Cl)cc21`, which growth is on record?
The growth was -14.2% (active).

How did the growth turn out when `C=C1C(=O)O[C@H]2[C@H]1CC/C(C=Nc1c(N)cc(F)cc1Br)=C\CC[C@@]1(C)O[C@@H]21` was run?
Its growth is 63.4%.

Which growth does the source give for `Nc1ccc2c(c1)C(=O)C(=O)c1c-2nc2ccccn12` here?
Its growth is -58.8% (active).

For `C#C[C@@]1(O)[C@@H](CO)O[C@@H](n2cc(F)c3c(N)ncnc32)[C@@H]1O`, which growth is on record?
Its growth is -10.6% (active).

With `C=C(C)[C@@H]1CCC=C2CC[C@]3(C)[C@H](CC[C@@H]4[C@@]5(C)CCCNC(C)(C)[C@@H]5CC[C@]43C)[C@H]21` as the compound, how does the growth read?
The growth was 78.7%.

With `COc1ccc(/C=C/C(=O)C(CC2CCC2)C(=O)/C=C/c2ccc(OC)c(OC)c2)cc1OC` as the compound, how does the growth read?
Its growth is -77.2% (active).

`CCOC(=O)C1=C(C)n2nc(CC#N)c(C#N)c2NC1c1ccc(CC)cc1` (stereo unspecified) was tested. Which growth did it give?
The growth was 98.7%.

For `CCCCc1ccc(N=Nc2ccc(OCC[N+](C)(C)C)cc2)cc1`, which growth is on record?
The growth was 67%.

For `CC(C)NS(=O)(=O)c1cccc(-c2ccc3c4c(n(CCCN(C)C)c(=O)c3c2)-c2ccccc2C4=O)c1`, which growth is on record?
The growth was 82.4%.

For `COc1ccc2[nH]c(=O)c(/C=C/C(=O)c3ccccc3OC)cc2c1`, which growth is on record?
The growth was 38.8%.

Which growth does the source give for `CCOC(=O)c1c(C)nc2c(c1N)/C(=C/c1cccs1)C(=O)N2Cc1ccccc1` here?
Its growth is 79.7%.

`C/C(=N/Nc1nc2ccccc2n1C)c1ccccn1` was tested. Which growth did it give?
Its growth is 10.3%.

With `CC(C)NS(=O)(=O)c1cccc(-c2ccc3c(=O)n(CCCN)c4c(c3c2)C(=O)c2ccccc2-4)c1` as the compound, how does the growth read?
The growth was 101%.

Tested on: A498 renal
Assay: as above
Details: 10 µM unless noted

For `CC(C)(C)c1ccc2oc(=O)n(SC(Cl)(Cl)Cl)c2c1`, which growth is on record?
Its growth is 109%.

`COc1ccc2nc(-c3ccc(Cl)cc3)cc(-c3nnc(SC/C(=N/O)c4ccccc4)o3)c2c1` was tested. Which growth did it give?
The growth was 63.5%.

`CCOC(=O)c1c(-c2ccc(O)cc2)c(C#N)c2c(C#N)c(N)nn2c1N` was tested. Which growth did it give?
The growth was 34.9%.

How did the growth turn out when `C=CCn1c(SCC(=O)Nc2ccc(C(=O)/C=C/c3cc(OC)c(OC)c(OC)c3)cc2)nnc1-c1ccc(Cl)cc1` was run?
The growth was 15.6%.

For `CCOC(=O)c1ccc(Nc2ncnc3ccc(NC(=O)c4ccccc4)cc23)cc1`, which growth is on record?
Its growth is 106%.

`CCOC(=O)c1cnn(-c2nc(-c3ccc(F)cc3)c(C#N)c(N3CCOCC3)n2)c1N` was tested. Which growth did it give?
The growth was 71.3%.

How did the growth turn out when `CSc1nc(-c2ccc(F)cc2)c(C#N)c(N2CCOCC2)n1` was run?
Its growth is 74.4%.

How did the growth turn out when `c1ccc(Sc2ncccn2)nc1` was run?
The growth was 92.9%.

How did the growth turn out when `COc1ccc(/C=C/C(=O)/C=C(/C=C/c2ccc(OC)c(OC)c2)OB(F)F)cc1OC` was run?
Its growth is 95.7%.

With `Cc1cccc(NC(=O)c2sc3nc4c(cc3c2N)CN(Cc2ccccc2)CC4)c1C` as the compound, how does the growth read?
The growth was -0.165% (active).

Which growth does the source give for `Nc1c(C(=O)Nc2cccc3ccccc23)sc2nc3c(cc12)CCCCCC3` here?
The growth was -4.7% (active).

For `O=C1c2ccccc2C(=O)c2c1oc1c2c(=O)[nH]c2ccccc21`, which growth is on record?
Its growth is 104%.

For `C=CCn1c(CN2CCN(c3cc4c(cc3F)c(=O)c(C(=O)O)cn4C3CC3)CC2)n[nH]c1=S`, which growth is on record?
The growth was 98.2%.

Which growth does the source give for `COc1cccc2c1-c1ccccc1C2=O` here?
Its growth is 7.69% (active).

How did the growth turn out when `COc1ccc2cc(/C=C3\N=C(c4cc(OC)c(OC)c(OC)c4)OC3=O)c(OC)nc2c1` was run?
Its growth is 99.5%.

`C=CCn1c(SCC(=O)Nc2ccc(C(=O)/C=C/c3cc(OC)c(OC)c(OC)c3)cc2)nnc1-c1ccccc1` was tested. Which growth did it give?
The growth was 87.5%.

`O=C(CCCC(=O)Nc1ccc(-n2nnc3cc(Cl)c(Cl)cc32)cc1)Nc1ccc(-n2nnc3cc(Cl)c(Cl)cc32)cc1` was tested. Which growth did it give?
Its growth is 36.5%.

`COc1ccc(Nc2cc(NC(=O)CNc3cc(OC)c(Cl)c(OC)c3Cl)ncn2)cc1` was tested. Which growth did it give?
Its growth is -1.25% (active).

`COc1cc(NC(=O)Nc2cnc(Nc3ccc(N4CCOCC4)cc3)nc2Oc2ccc(C(F)(F)F)cc2)cc(OC)c1` was tested. Which growth did it give?
Its growth is 110%.

`CCCCN(CCCC)CC(CN(CC)CC)OC(=O)Nc1ccccc1` (stereo unspecified) was tested. Which growth did it give?
Its growth is 117%.

How did the growth turn out when `N#Cc1ccc(N2Cc3cc(Cl)ccc3OC3=C2C(=O)N(Cc2ccccc2)C3=O)cc1` was run?
Its growth is 129%.

Which growth does the source give for `Nc1c(C(=O)Nc2cccc3ccccc23)sc2nc3c(cc12)CCCCC3` here?
Its growth is -1.52% (active).

Which growth does the source give for `Cc1cc(C)cc(Nc2nccc(-c3c(-c4ccc(F)cc4)ncn3C3CCNCC3)n2)c1` here?
The growth was 53.2%.

Which growth does the source give for `Nc1c(C(=O)Nc2cccc3ccccc23)sc2nc3c(cc12)COCC3` here?
Its growth is 54.2%.

How did the growth turn out when `CC(C)Cc1cc(CNC(=O)C2[C@H]3CN(C(=O)c4ccccc4)C[C@@H]23)nn1-c1ccccc1` (stereo partly specified) was run?
Its growth is 96.6%.

`O=C1c2ccccc2C(=O)c2c1oc1c2c(=O)[nH]c2ccc(Cl)cc21` was tested. Which growth did it give?
Its growth is 80.4%.

With `C=C1C(=O)O[C@H]2[C@H]1CC/C(C=Nc1c(N)cc(F)cc1Br)=C\CC[C@@]1(C)O[C@@H]21` as the compound, how does the growth read?
The growth was 119%.

With `Nc1ccc2c(c1)C(=O)C(=O)c1c-2nc2ccccn12` as the compound, how does the growth read?
Its growth is -19.3% (active).

How did the growth turn out when `C#C[C@@]1(O)[C@@H](CO)O[C@@H](n2cc(F)c3c(N)ncnc32)[C@@H]1O` was run?
The growth was -76% (active).

`C=C(C)[C@@H]1CCC=C2CC[C@]3(C)[C@H](CC[C@@H]4[C@@]5(C)CCCNC(C)(C)[C@@H]5CC[C@]43C)[C@H]21` was tested. Which growth did it give?
The growth was 101%.

`COc1ccc(/C=C/C(=O)C(CC2CCC2)C(=O)/C=C/c2ccc(OC)c(OC)c2)cc1OC` was tested. Which growth did it give?
Its growth is -34.5% (active).

`CCOC(=O)C1=C(C)n2nc(CC#N)c(C#N)c2NC1c1ccc(CC)cc1` (stereo unspecified) was tested. Which growth did it give?
The growth was 104%.

Which growth does the source give for `CCCCc1ccc(N=Nc2ccc(OCC[N+](C)(C)C)cc2)cc1` here?
Its growth is 67.5%.

With `CC(C)NS(=O)(=O)c1cccc(-c2ccc3c4c(n(CCCN(C)C)c(=O)c3c2)-c2ccccc2C4=O)c1` as the compound, how does the growth read?
Its growth is 83.3%.

How did the growth turn out when `COc1ccc2[nH]c(=O)c(/C=C/C(=O)c3ccccc3OC)cc2c1` was run?
The growth was 21.7%.

For `CCOC(=O)c1c(C)nc2c(c1N)/C(=C/c1cccs1)C(=O)N2Cc1ccccc1`, which growth is on record?
The growth was 70.2%.

`C/C(=N/Nc1nc2ccccc2n1C)c1ccccn1` was tested. Which growth did it give?
The growth was -29.8% (active).

For `CC(C)NS(=O)(=O)c1cccc(-c2ccc3c(=O)n(CCCN)c4c(c3c2)C(=O)c2ccccc2-4)c1`, which growth is on record?
The growth was 103%.
